Assay results from the supplement of paper PMC3334620.
Whole data set: some 33,000 sequences, median “E-score (-0.5 to 0.5)” near -0.041, cut for the highest 2% near 0.37. This excerpt belongs to a sample that is enriched for the highest values.

molecular target: T1, Ecm22 (UniProt Q05958); experiment: PBM E-score (8-mer binding enrichment) (E-score (-0.5 to 0.5)); higher = stronger / more preferred TF binding; conditions: protein concentration: 200 nM; construct: GST-full length
T1 sequence: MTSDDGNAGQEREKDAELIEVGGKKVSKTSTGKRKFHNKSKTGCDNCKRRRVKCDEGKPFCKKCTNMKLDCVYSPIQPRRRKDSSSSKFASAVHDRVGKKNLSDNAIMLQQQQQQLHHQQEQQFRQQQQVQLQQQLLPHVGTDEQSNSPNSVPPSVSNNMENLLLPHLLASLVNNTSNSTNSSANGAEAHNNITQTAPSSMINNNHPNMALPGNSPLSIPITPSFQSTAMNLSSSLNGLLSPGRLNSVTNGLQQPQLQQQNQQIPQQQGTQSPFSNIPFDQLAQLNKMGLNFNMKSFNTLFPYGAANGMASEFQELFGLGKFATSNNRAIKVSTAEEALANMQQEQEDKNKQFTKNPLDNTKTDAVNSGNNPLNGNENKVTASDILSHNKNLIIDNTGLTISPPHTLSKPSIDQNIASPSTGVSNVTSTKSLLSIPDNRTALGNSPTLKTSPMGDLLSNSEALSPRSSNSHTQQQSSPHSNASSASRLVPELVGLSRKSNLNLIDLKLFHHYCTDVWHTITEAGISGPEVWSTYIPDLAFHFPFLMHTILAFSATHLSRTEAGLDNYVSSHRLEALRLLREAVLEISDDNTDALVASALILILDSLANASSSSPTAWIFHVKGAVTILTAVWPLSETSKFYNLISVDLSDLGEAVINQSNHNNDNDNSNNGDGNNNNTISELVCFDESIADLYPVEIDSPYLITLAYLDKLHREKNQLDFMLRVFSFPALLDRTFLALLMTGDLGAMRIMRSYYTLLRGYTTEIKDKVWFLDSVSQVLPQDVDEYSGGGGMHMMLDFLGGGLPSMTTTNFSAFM
Description: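 Universal 'all 10-mer' protein binding microarrays (Agilent AMADID 015681) probed with GST-tagged S. cerevisiae TFs (full-length or DBD) made by in vitro transcription/translation (PURExpress), about 100-200 nM. Bound TF was detected with fluorescent anti-GST. Each ungapped 8-mer (which stands for itself and its reverse complement) is scored by the PBM enrichment score (E-score), a modified Wilcoxon-Mann-Whitney statistic from -0.5 to +0.5, computed with the Universal PBM Analysis Suite. Scale: above 0.35 generally sequence-specific binding.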

| Sequence | PBM E-score |
| --- | --- |
| ACGAAATC | 0.285 |
| CCGTTTAA | 0.441 |
| ACACGATG | 0.17 |
| GGGGTTAC | 0.0772 |
| CCGAGTGA | 0.196 |
| AGCGTTTA | 0.168 |
| AATCGTTC | 0.426 |
| CTGCACTC | -0.104 |
| AACGCATT | 0.0189 |
| AGCGTACA | 0.179 |
| CACGACAC | 0.147 |
| CCGACCTA | 0.0401 |
| GAACCTTC | -0.126 |
| AGGAGCTC | -0.0307 |
| CACGAGAA | 0.143 |
| CTCAGCTC | -0.0614 |
| AGTTACGA | 0.393 |
| GCAGGGCA | -0.18 |
| ACGGGTCG | 0.267 |
| AGCGACGA | 0.195 |
| AGCAGCCG | -0.0197 |
| ACGAAACG | 0.411 |
| ACTTCGTA | 0.434 |
| AACGAGAG | 0.433 |
| GTGAACAA | 0.198 |

| Sequence | PBM E-score |
| --- | --- |
| GGCTCGGA | 0.0976 |
| GTACGAAC | 0.475 |
| AGCTCGTA | 0.477 |
| CTATTCGA | 0.0817 |
| CACGAAAC | 0.147 |
| ATACGTAA | 0.278 |
| AAGAGTTC | 0.00406 |
| CGTAAAAA | 0.404 |
| AAAACTCG | 0.182 |
| CCCGATCA | 0.197 |
| ACCGCTAA | 0.144 |
| CATTCGCA | 0.0842 |
| ATTCTACC | -0.12 |
| CCAGCGAC | -0.231 |
| GGACGAAA | 0.108 |
| ACCGACGG | 0.196 |
| GGTATAAC | 0.0372 |
| CAGGAAGG | -0.357 |
| GCAAACGC | 0.0881 |
| CGTATAAC | 0.473 |
| TTACGGAA | 0.266 |
| CCGTAGAA | 0.122 |
| CAGATTTA | 0.156 |
| AGAAACGC | -0.0375 |
| CGTATGAG | 0.354 |

| Sequence | PBM E-score |
| --- | --- |
| CGGTACCA | -0.0083 |
| TGGCGTAA | 0.0429 |
| GGCCGACC | -0.224 |
| TTCTTAAA | -0.107 |
| ACCCGTCT | -0.0476 |
| ACAGCCCT | -0.279 |
| AGACGGCG | -0.0146 |
| ATGCGTCA | 0.0653 |
| GGCCGTAC | 0.419 |
| TACGAACA | 0.452 |
| CCGAGTAA | 0.256 |
| ACGTAAAA | 0.243 |
| GCGTAAGA | 0.074 |
| CTACTCTA | -0.204 |
| AGGGAACG | 0.465 |
| AGAGAAGC | -0.0688 |
| AATTCGTC | 0.0772 |
| CCAAGGCA | -0.0888 |
| TAAACAAA | 0.114 |
| CACGAGTC | -0.0272 |
| AGAAATAA | -0.0747 |
| AGGAATAT | 0.06 |
| ATCTTTGA | -0.00074 |
| CGATCTAC | 0.184 |
| CCTAGCAG | -0.263 |

| Sequence | PBM E-score |
| --- | --- |
| GTAAACTA | 0.188 |
| AGAACGGA | 0.0615 |
| TAATCCTA | 0.00777 |
| CAAACGAC | 0.442 |
| ACCGTAGA | 0.0719 |
| GCCGGTAC | 0.129 |
| AGCCGTAG | 0.0779 |
| ACTGGAAA | -0.0956 |
| CTCGCATC | 0.304 |
| ATAGTATA | 0.211 |
| ACCGAAGG | 0.107 |
| ACCCACAA | 0.105 |
| AGTTTGCC | -0.117 |
| GGTTCGTA | 0.443 |
| AACGACGC | 0.448 |
| AAACGACC | 0.45 |
| ACGAGGGG | 0.365 |
| CCGAGGGA | -0.0341 |
| GTAAACCA | 0.0466 |
| AAGCGCGT | 0.0575 |
| AGGCCGAC | -0.106 |
| TAGCTGAA | 0.0371 |
| ACAGAAGT | -0.182 |
| ACCCCGAC | -0.0233 |
| GGCAACCA | -0.0847 |

| Sequence | PBM E-score |
| --- | --- |
| CCGAGATA | 0.186 |
| CACCCCAG | -0.0849 |
| GCGTAGAA | -0.0103 |
| GCTCGTTA | 0.373 |
| AGTACCCC | -0.0697 |
| GGATCGTA | 0.434 |
| CCCGTTCC | 0.447 |
| CGGCCATC | -0.22 |
| AGCAGCCT | -0.102 |
| TAGAACGA | 0.429 |
| CTCGACCA | -0.0786 |
| ACAATAAT | -0.0625 |
| GATACGCA | 0.231 |
| CGTTAAAA | 0.287 |
| TCGCATAA | 0.388 |
| AATCGTCC | 0.0602 |
| AGTTCGTC | 0.207 |
| TCAGTCGA | 0.0318 |
| TCGCCCGA | -0.102 |
| AATACGTG | 0.15 |
| CTTCGTGC | 0.0216 |
| CACGACTC | 0.0577 |
| CCCCGTAA | 0.211 |
| AGCGAGTG | 0.324 |
| AATCGTAC | 0.458 |

| Sequence | PBM E-score |
| --- | --- |
| GTTTTCCA | 0.061 |
| AGCATCAG | -0.0729 |
| GGCGTTCA | 0.00425 |
| CTTTTATC | -0.0345 |
| CGTGTGTC | 0.0878 |
| CTACGAGA | 0.385 |
| CGACCGCC | 0.137 |
| GAGTCGTA | 0.43 |
| AACGAAAT | 0.4 |
| ATCGTAAA | 0.436 |
| CCGTTTAC | 0.416 |
| GGAAAATA | 0.0993 |
| TAATCGCA | 0.215 |
| TCGGGTCA | 0.241 |
| AGGATTAC | -0.0965 |
| CGGCCGTA | 0.34 |
| AGTCGTCC | -0.0209 |
| ATATACGC | 0.299 |
| CCCGTACG | 0.402 |
| CGCTCACC | 0.112 |
| ACGACCGA | 0.394 |
| CGAATACG | 0.362 |
| ACGAACAG | 0.282 |
| AAGGACGT | 0.0897 |
| CTTCCGTA | 0.319 |

| Sequence | PBM E-score |
| --- | --- |
| AGGAGCTA | -0.138 |
| CCGAGGGC | 0.203 |
| TACGAGTA | 0.467 |
| AAAACGAA | 0.277 |
| GACGTAGA | -0.0256 |
| GATCGTGC | 0.0469 |
| GTGGCGTA | 0.042 |
| CCAACGAG | 0.093 |
| CCTCGTGA | 0.201 |
| ACCCATTC | -0.0208 |
| GGCGATAC | 0.0112 |
| ACGCATAA | 0.0983 |
| AACGTCGG | 0.17 |
| TGGGTAAA | 0.0399 |
| AAGGTACT | 0.0334 |
| ACTCACCG | -0.0985 |
| ATTTTACG | 0.392 |
| CGTAGTAG | 0.109 |
| ATTAACGA | 0.402 |
| GGTTACGA | 0.381 |
| AGCCTGTC | 0.0499 |
| CATACGGC | 0.3 |
| ACTCGTAC | 0.484 |
| ATCGTTCA | 0.402 |
